Assay outcomes deposited in PubChem BioAssay by several laboratories.
In the library only some 4.4% were active in any assay of this set; here they are far more common.
TIM10 inh – growth inhibitors of isogenic TIM10 control yeast, primary screen, counter-screen for tim10-1 yeast inhibitor project, luminescence, uHTS; inhibition, % at 10 µM; S. cerevisiae TIM10 strain growth, BacTiter-Glo luminescence, 24 h; 330,000 tested, 1.4% active;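 active means inhibition of 40% or more at the single tested concentration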;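 further: wild-type TIM10 isogenic control strain grown at permissive 25 °C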
tim10-1 inh – growth inhibitors of tim10-1 mutant yeast, primary screen, luminescence, uHTS; inhibition, % at 20 µM; AID 463190, 2010; 330,000 tested, 2.2% active; S. cerevisiae tim10-1 ts strain growth, BacTiter-Glo, 24 h;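 active means inhibition of at least 40%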;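 further: mutant grown at 25 °C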
tim23-1 inh – growth inhibitors of tim23-1 mutant yeast, primary screen, luminescence, uHTS | S. cerevisiae tim23-1 growth, BacTiter-Glo luminescence, 24 h | inhibition, % at 20 µM | 330,000 tested, 1.3% active | AID 463212, 2010;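 active means growth inhibition of the mutant yeast at or above 50%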;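 further: temperature-sensitive mutant grown at 25 °C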
SKKanGAS inh – S. pyogenes SKKanGAS growth inhibitors in kanamycin, primary screen, streptokinase expression inhibitor project, SKKanGAS strain, BacTiter-Glo luminescence; 300,000 tested, 1.3% active; 6 h; inhibition, % at 7.5 µM; AID 1662, 2009;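 active means mean replicate score, as percent of positive control median, at least 50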;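 further: strain carries kanamycin resistance gene driven by streptokinase promoter and grows in 40 µg/ml kanamycin; loss of luminescence reflects streptokinase promoter inhibition or plain growth inhibition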
PfHsp90 yeast 2 – growth inhibition of PfHsp90-expressing yeast, primary screen, antimalarial PfHsp90 inhibitor project, S. cerevisiae, BacTiter-Glo luminescence, single point, set 2. BacTiter-Glo ATP, 48 h; yeast lacking PDR1 and PDR3 efflux regulators. inhibition, % at 9.4 µM. 310,000 tested, 0.32% active. AID 504621, 2011;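 active means every replicate shows inhibition above about 80%, whatever the replicate mean, limit read from the data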
tim10-1 confirm – growth inhibitors of tim10-1 mutant yeast, confirmation, single concentration, luminescence, S. cerevisiae; AID 463213, 2010; S. cerevisiae tim10-1 ts strain growth, BacTiter-Glo, 24 h; shares compounds with tim10-1 inh; inhibition, % at 20 µM; 7,400 tested, 56% active;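 active means inhibition of yeast growth at or above a set limit in either of two repeat tests at 20 µM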;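 further: tim10-1 mutant grown at permissive 25 °C to find synthetic lethal compounds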
A number is an active result.

COc1ccc(SC[C@H](Cc2ccccc2)N2CC[C@@H](C)CCC2=O)cc1 was read as TIM10 inh inactive, tim10-1 inh inactive, tim23-1 inh inactive and PfHsp90 yeast 2 inactive.
Screening CNC(=O)COC(=O)/C=C/c1cn(-c2ccccc2)nc1-c1ccc2c(c1)OCCO2 returned TIM10 inh inactive, tim10-1 inh 41.1, tim23-1 inh inactive, SKKanGAS inh inactive and tim10-1 confirm 28.5.
`O=C(CC1(CC(=O)N2CCOCC2)CCCC1)Nc1ccc(F)cc1` gave TIM10 inh inactive, tim10-1 inh inactive, tim23-1 inh inactive and PfHsp90 yeast 2 inactive.
For OC(CNCCc1ccc(C(F)(F)F)cc1)COC(c1ccccc1)c1ccccc1 (stereo not drawn) the results were TIM10 inh inactive, tim10-1 inh inactive, tim23-1 inh inactive, SKKanGAS inh inactive and PfHsp90 yeast 2 inactive.
Screening O=C(Oc1cncc(Cl)c1)c1ccco1 returned TIM10 inh inactive, tim10-1 inh inactive, tim23-1 inh inactive, SKKanGAS inh inactive and PfHsp90 yeast 2 inactive.
`O=C(CSc1n[nH]c(-c2cccnc2)n1)Nc1ccccc1C(F)(F)F` gave TIM10 inh inactive, tim10-1 inh inactive, tim23-1 inh inactive, SKKanGAS inh inactive and PfHsp90 yeast 2 inactive.
`CN(C(=O)c1cccc(NC(=O)Cc2ccc(NC(=O)C3CCCN(C(=O)C4CC4)C3)cc2)c1)C1CCCCC1` (stereo not drawn) gave PfHsp90 yeast 2 inactive.
Screening Cc1sc2nc[nH]c(=S)c2c1-c1ccccc1 returned TIM10 inh inactive, tim10-1 inh 40.1, tim23-1 inh inactive, SKKanGAS inh inactive, PfHsp90 yeast 2 inactive and tim10-1 confirm inactive.
COc1ccc(-n2c(C)cc(C(=O)CSc3nnc(-c4ccoc4C)n3C)c2C)cc1 was read as TIM10 inh inactive, tim10-1 inh 40.2, tim23-1 inh inactive, SKKanGAS inh inactive, PfHsp90 yeast 2 inactive and tim10-1 confirm inactive.
`O=C(COc1ccc([N+](=O)[O-])cc1)N1CCN(c2nnc(-c3ccccc3)c3ccccc23)CC1` gave TIM10 inh inactive, tim10-1 inh inactive, tim23-1 inh inactive, SKKanGAS inh inactive and PfHsp90 yeast 2 inactive.
For N/C(=N\OC(=O)c1cccs1)c1cccc([N+](=O)[O-])c1 the results were TIM10 inh inactive, tim10-1 inh 46.9, tim23-1 inh inactive, SKKanGAS inh inactive, PfHsp90 yeast 2 inactive and tim10-1 confirm 39.0.
CCOC(=O)c1cnc2c(OC)cccc2c1Nc1ccc2c(c1)OCCO2 was read as TIM10 inh inactive, tim10-1 inh 44.3, tim23-1 inh inactive, SKKanGAS inh inactive, PfHsp90 yeast 2 inactive and tim10-1 confirm 32.2.
`COc1ccc(-n2c(C)nc3c(cnn3-c3ccc(Cl)cc3)c2=O)cc1` gave TIM10 inh inactive, tim10-1 inh 40.9, tim23-1 inh inactive, SKKanGAS inh inactive, PfHsp90 yeast 2 inactive and tim10-1 confirm inactive.
`COCOc1cc(O)c(C(=O)/C=C/c2ccccc2)c(OCOC)c1` gave TIM10 inh inactive, tim10-1 inh 50, tim23-1 inh inactive, SKKanGAS inh inactive and tim10-1 confirm 41.
`CCOC(=O)[C@H]1[C@H]2COc3ccc(C)cc3[C@@H]2N2C(=O)c3cc(Cl)ccc3NC(=O)[C@@]12C` gave TIM10 inh inactive, tim10-1 inh 40, tim23-1 inh inactive, PfHsp90 yeast 2 inactive and tim10-1 confirm inactive.
For CCOc1ccc2nc(N/C(N)=N/C(=S)Nc3cccc(C)c3)nc(C)c2c1 the results were TIM10 inh inactive, tim10-1 inh inactive, tim23-1 inh inactive, SKKanGAS inh inactive and PfHsp90 yeast 2 inactive.
Cc1ccc(NC(=S)Nc2ccc(Cl)c(Cl)c2)c(OC(F)F)c1 was read as TIM10 inh inactive, tim10-1 inh 61, tim23-1 inh inactive, SKKanGAS inh inactive, PfHsp90 yeast 2 inactive and tim10-1 confirm 38.
CC(C)(C)NC(=O)CCN(/N=C/c1ccccc1O)C1=NS(=O)(=O)c2ccccc21 was read as TIM10 inh inactive, tim10-1 inh inactive, tim23-1 inh inactive, SKKanGAS inh inactive and PfHsp90 yeast 2 inactive.
For O=C1c2ccccc2S(=O)(=O)c2cc(C(=O)N(c3ccccn3)c3ccccn3)ccc21 the results were TIM10 inh inactive, tim10-1 inh 40.7, tim23-1 inh inactive, SKKanGAS inh inactive, PfHsp90 yeast 2 inactive and tim10-1 confirm inactive.
